Experimental findings from the supplement of paper PMC6555819 are described below.

The test system of the test is PXR homodimer (NR concentration 270 nM). As to the kind of experiment: PBM binding z-score (relative to random genomic background probes); higher = stronger binding; sequences stand for … in GC…GCGATTGACAGCGTAGAATGAAGG
A digest of the protocol:
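Binding buffer was PBS pH 7.4 with 2% milk, 0.02% Triton X-100, 1 mM DTT, 0.2 mg/mL BSA and 0.4 mg/ml salmon testes DNA. In it, ligand-free nuclear receptor dimers were incubated 1 h on custom Agilent 4×180K protein-binding microarrays carrying double-stranded probes. Antibodies against each partner (one per run) detected binding, and z-scores were calculated against random background probes after regression normalization of scanned fluorescence.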
Sequence AATACAGGGTCATCGTAGGCCAGAGAACGCACAG registered a PBM binding z-score of 0.451.

In turn, CCGACTGGGGCATAAGGTTACGATAAGCCAGCCC yielded a PBM binding z-score of -0.423.

As for CGTCCAAGGTCAGAGAGGTAAGTGAATGCCGAGT, the PBM binding z-score worked out at 1.46.

In turn, TCGAGTAGGTTACCAATGGGGCGTTCAGCTTTCT had a PBM binding z-score of -0.801.

Turning to CCTCCTGGGCCAAAGGTCATTGATTCCAATGCTC, the PBM binding z-score was determined as 1.79.

For the sequence GCGACTGGGGCATCAGGAGGTTACCATAACTTAA, the PBM binding z-score was -0.0464.

In turn, CCTATTAGTTGACCATAAGGGCAACGGAAGCTCG registered a PBM binding z-score of 0.623.

Take CAAACTAGGTCAACGGAAGGTCAAAGTCCGCATG: the PBM binding z-score is 2.3.

Sequence ACTATTAGTTGAGACGCGGGCAACCGATAGGTTG displayed a PBM binding z-score of -0.208.

In turn, ACTAGTTAGTCAGCTGAGGTCACACACAATTCGG gave a PBM binding z-score of 1.6.

ATCGAAAGGTCGAAGGTGAATATACCCACCCGAA had a PBM binding z-score of 0.328.

Turning to ATATCTAGGTTAGCTGGGGTCATTCAGACTAGGC, the PBM binding z-score worked out at 4.27.

The sequence TCTTGTAGATCAAGCAGGTTAAGAAGGCCTGAGT gave a PBM binding z-score of 0.0272.

In turn, CCAGACAGGTTAAAGGTAACTCAGTCTGGTACGC displayed a PBM binding z-score of -0.196.

As to TCTTGTAGATCAAAGGTTAAGTAAGCCGAAGCCT, the PBM binding z-score was found to be 0.0156.

TCTGCAAGGTCAGTTGGTCAGCTAACGAGCTGCC came in with a PBM binding z-score of -0.237.

On to TTACCAAGGTGAAGGTCGCTGATCCCTCTGTAGA, for which the PBM binding z-score is -0.523.

ACTTACGGGGCAACGAGGTTATAGCACGCGTATA returned a PBM binding z-score of 0.644.

Regarding TCTGCTAGGTCAACGATGGTCAGCCAATCTGCTA, the PBM binding z-score was -0.979.

As to ATCTCTACGTAACCAAGTTCAGTGAATGCCGAAC, the PBM binding z-score is 1.4.

In the case of GCTATTAGTTGAAAGGGCATCCGAATGATTCTCG, the PBM binding z-score was 0.374.

CGAACTAGGTCGTTGACAGGACAGTGAATAGTAA gave a PBM binding z-score of -0.188.
